# PubChem BioAssay
# Experiment: small molecules captured by biotinylated probe aFST – biochemical, small-molecule microarray, fluorescence 635/667, stem cell growth factor project, primary screen (AID 1086);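 also: score merges 667 nm fluorescence with signal-to-noise of each printed compound spot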
# Details: higher = more signal
row,Structure (SMILES),composite z-score
1,O=C(OCCF)C1=CCC(c2cccc(Cl)c2)O1 (stereo not given),0.5
2,COC(=O)[C@@]1(Cc2ccc(OC)cc2)[C@H]2c3cc(C(=O)N4CCCC4)n(Cc4ccccn4)c3C[C@H]2CN1C(=O)c1ccccc1,1.01
3,CC(C)=CCCC(C)=CC(O)C1C=CC2C(=O)N(c3ccccc3)C(=O)C2N1Nc1ccccc1 (stereo not given),1.6
4,[N-]=[N+]=NCc1ccccc1[C@H]1OC(c2ccc(OCCCO)cc2)=N[C@@]1(CCS(=O)(=O)c1ccccc1)C(=O)N1CCOCC1,1.86
5,COC(=O)[C@@]1(Cc2ccccc2)[C@H]2c3cc(C(=O)N4CCCC4)n(Cc4ccc(C)o4)c3C[C@H]2CN1C(=O)c1ccccc1,0.935
6,CC(C)OC(=O)CC(=O)CC(O)c1ccc(C#N)cc1 (stereo not given),0.712
7,[N-]=[N+]=NCc1ccccc1C[C@]1(C(=O)O)N=C(c2ccc(OCCCO)cc2)O[C@H]1c1ccccc1,0.219
8,COC(=O)[C@@]1(Cc2ccc(OC)cc2)[C@H]2c3cc(C(=O)N(C)C)n(Cc4c(OC)[nH]cc(C)c4=O)c3C[C@H]2CN1C(=O)c1ccccc1,0.927
9,O=c1cccc(CCc2ccccc2)o1,-0.104
10,CCCCCCCCCCC(O)C1C=CC2C(=O)N(Cc3ccccc3)C(=O)C2N1n1cnnc1 (stereo not given),1.08
11,COC(=O)C[C@@H]1C[C@H](C)[C@]2(O1)C(=O)N(Cc1ccccc1)c1ccc(NC(C)=O)cc12,-0.0507
12,C=CCOC(=O)[C@@H]1[C@H]2C(=O)O[C@H](c3ccccc3)[C@H](c3ccccc3)N2[C@H](c2ccc(OCCOC(=O)[C@@H]3C[C@@H]4C(=O)NCC(=O)N4[C@@H]3c3cccc(OCCO)c3)cc2)[C@@]12C(=O)Nc1ccc(I)cc12,0.272
13,CCCC[C@H]1OB(O)C[C@H]2C1=C(C)C[C@H]1C(=O)N(Cc3ccccc3)C(=O)[C@H]12,0.267
14,CC1CC/C=C\[C@H]2OC34C=CCN(Cc5ccccc5)C(=O)[C@H]3N(CCCCCO)C(=O)[C@@H]4C2C(=O)O1 (stereo not given in full),-0.677
15,CN(C)CCCNC(=O)[C@@]1(Cc2ccccc2I)c2ccccc2C(=O)N(Cc2ccccc2C(F)(F)F)[C@H]1c1ccc(CO)cc1,-0.309
16,COc1ccc([Si](C)(C)[C@@H]2[C@@H](CC(=O)N3CCC[C@H]3CO)O[C@]3(C(=O)N(C)c4c(Br)cc(C)cc43)[C@H]2C)cc1,0.219
17,COCC1=C2[C@@H](CCc3ccccc3)OB(O)C[C@@H]2[C@@H]2C(=O)N(Cc3ccccc3)C(=O)[C@@H]2C1,-0.492
18,COCCOC(=O)N1C(=O)[C@@]2(c3ccccc31)[C@H](C(=O)NC[C@H](O)c1ccccc1)[C@H]1C(=O)O[C@H](c3ccccc3)[C@H](c3ccccc3)N1[C@@H]2c1ccc(OCCO)cc1,0.53
19,C=CC[C@@H](OC(=O)Nc1ccc(OC)cc1)c1ccc(O)c2ccccc12,0.56
20,COCCOC(=O)N1C(=O)[C@@]2(c3cc(C#CCCO)ccc31)[C@H](c1ccccc1OCCO)N1[C@H](c3ccccc3)[C@H](c3ccccc3)OC(=O)[C@H]1[C@@H]2C(=O)N1CCN(c2ncccn2)CC1,1.4
21,CCC[C@@H]1C=C(C(=O)O)[C@H](c2ccc(C)cc2)N1S(=O)(=O)c1ccc(C)cc1,0.648
22,COc1ccc(C(O)C2C=CC3C(=O)N(c4ccccc4)C(=O)C3N2Nc2ccc([N+](=O)[O-])cc2)cc1OCc1ccccc1 (stereo not given),2.36
23,O=C/C=C/c1ccc2c(c1)OCO2,-0.158
24,CN(C)C(=O)[C@@]1(CCC(=O)OC(C)(C)C)N=C(c2ccc(OCCCO)cc2)O[C@H]1c1ccccc1,0.356
25,C=C(C(=O)CC[C@H](OC(C)=O)c1ccc(OCCO)cc1)C(C)C,0.0745
26,O=c1cccc(C=Cc2ccccc2)o1,-0.369
27,C=CCC(OC(C)=O)[C@@H]1[C@@H](N(Cc2cccc3ccccc23)C(=O)c2cccc3ccccc23)c2cc(OCCCO)ccc2N1C(=O)c1ccc2ccccc2n1 (stereo not given in full),0.0846
28,COc1ccc(CCNC(=O)[C@@]2(c3ccc([N+](=O)[O-])cc3)CC(=O)N(CC34CC5CC(CC(C5)C3)C4)[C@@H]2c2ccc(CO)cc2)cc1,0.298
29,COCCOC(=O)N1C(=O)[C@@]2(c3ccccc31)[C@H](C(=O)Nc1nc3ccccc3s1)[C@H]1C(=O)O[C@H](c3ccccc3)[C@H](c3ccccc3)N1[C@@H]2c1ccc(OCCO)cc1,0.381
30,CC(C)(C)OC(=O)CC[C@@]1(C(=O)NCCN2CCOCC2)N=C(c2ccc(OCCCO)cc2)O[C@@H]1c1ccccc1,0.972
